# Screening data: PubChem, National Center for Advancing Translational Sciences (NCATS)
# Many of the other results were omitted from the sample, so hits are more common in it than they were.
# AMA1 RON2 block – qHTS for Inhibitors of AMA1-RON; Towards Development of Antimalarial Drug Lead: Primary Screen; Plasmodium falciparum AMA1 (3D7) - RON2 peptide interaction; AlphaScreen AMA1-biotinylated RON2 peptide binding; Potency, µM (doses to about 58.2 µM), usual class: inhibitors; 360,000 tested, 0.2% active; active means well fitted inhibition curve with a large enough effect; inconclusive means small, poorly fitted or top-dose-only effect; inactive means no such curve, though single readings can be large or run the other way; further: nearly all actives have a fitted effect of over 45% in size
#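 AMA1 (3D7) with his tag at 25 nM final met compounds first, then biotinylated RON2 peptide at 25 nM; detection used donor plus acceptor beads, 10 µg/mL apiece, read by AlphaScreen after 30 min at room temperature.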
# Shiga toxin inh – A qHTS for Small Molecule Inhibitors of Shiga Toxin; inhibition, % at 38.7 µM; Vero cells, Shiga toxin protein synthesis inhibition reporter; 290,000 tested, 9.2% active; in the data active means inhibition mostly above about 28%, no sharp cut-off; inactive means mostly below about 43%
# Lassa entry inh – qHTS for Inhibitors of binding or entry into cells for Lassa Virus | 300,000 tested, 1.2% active | Lassa virus pseudotype entry inhibition, cell reporter | Potency, µM (top dose mostly 37.9 µM), actives largely listed as inhibitors; calls by dose curve; tested in HEK293 cells; further: nearly all actives have a fitted effect of over 50% in size
# Marburg entry inh – qHTS for inhibitors of binding or entry into cells for Marburg Virus; Marburg virus pseudotyped entry inhibition, cell reporter; Potency, µM (doses to about 37.8 µM), hits mostly inhibitors; 300,000 tested, 1.8% active; calls by dose curve; tested in HEK293 cells
# Cycloheximide cs – Cycloheximide Counterscreen for Small Molecule Inhibitors of Shiga Toxin; 300,000 tested, 12% active; AID 2314, 2010; cell reporter, cycloheximide protein synthesis inhibition counterscreen; max response, %; in the data active means max response mostly above about 13%, no sharp cut-off; inactive means mostly below about 14%; further: read at 38.3 µM for the half of the compounds with a filed dose
# Hits are given with their value; n = inactive; u = inconclusive; x = no result shown; [ ] = dose if it differs, or a comment.
SMILES,AMA1 RON2 block,Shiga toxin inh,Lassa entry inh,Marburg entry inh,Cycloheximide cs
COc1ccc2cc(CN(CC3CCCO3)C(=O)Nc3ccccc3OC)c(=O)[nH]c2c1 (stereo not given),n,n,x,u,n
OC(COC(c1ccc(Cl)cc1)c1ccc(Cl)cc1)CN1CCN(c2ccccn2)CC1 (stereo not given),28µM,n,u,u,n
CC(C)CN(C(=O)COC(=O)CCCc1c[nH]c2ccccc12)c1c(N)n(Cc2ccccc2)c(=O)[nH]c1=O,n,n,n,u,n
Cc1ccc(CSCC(=O)Nc2ccc(F)cc2)cc1,n,n,n,n,n
O=C(c1ccc(F)cc1)C1CCN(C(=O)c2ccccc2)CC1,n,n,n,u,n
COc1ccc2nc(SCC(=O)NCc3ccc(S(N)(=O)=O)cc3)[nH]c2c1,n,n,n,n,n
O=C(Nc1ccc(-n2cccc2)cc1)C1CC1,n,n,n,n,22.7
O=C(Nc1ccc(Cl)c(Cl)c1)OCc1cnc(Cl)s1,n,n,n,n,20.1
O=C(COC(=O)C1=COCCO1)NC1CCCCCCC1,n,45.7,n,n,28.7
Cc1ccc(S(=O)(=O)NNc2c3ccccc3nc3ccc(Cl)cc23)cc1,n,x,x,x,x
Cc1ccc(-n2nc(C(=O)Nc3ccc(F)cc3Cl)c(=O)n(C)c2=O)cc1,x,x,n,x,x
CCN1C(=O)NC2C1N(S(C)(=O)=O)CCN2S(C)(=O)=O (stereo not given),n,n,n,n,n
CCCNC(=O)c1oc2ccc3c(c2c1C)C(=O)CC(C)(C)O3,n,50,n,u,44
CC(=O)Nc1ccc(C(=O)Nc2nc(-c3ccccn3)cs2)cc1,n,n,x,x,n
Cc1ccc(CSc2cn(CC(=O)N3CCCC3)c3ccccc23)cc1,x,x,n,x,x
CC(C)c1cnc2c(c1SCc1ccc([N+](=O)[O-])cc1)c(=O)n(C)c(=O)n2C,x,x,n,x,x
COc1ccc(C2CC(c3ccccc3)=NN2C(=O)CN2N=NC3C(=O)N(c4cccc(F)c4)C(=O)C32)cc1 (stereo not given),n[2.32 µM],n,n,n,10.6
O=c1[nH]c(SCc2ccc(Cl)cc2)nc2[nH]ncc12,n,n,x,x,19.2
Cc1ccccc1NC(=O)CCN1CCN(C)CC1,n,n,x,x,n
COc1ccc(S(=O)(=O)NC2CCCCC2)c(C)c1C,n,n,n,u,n
COc1cc2c(cc1OC)CN(C(=O)c1ccc(OC)c(S(=O)(=O)N3CCOCC3)c1)CC2,n,n,n,n,24
COC(=O)C=CSC(=S)C1CCCC1=N (stereo not given),n,x,x,x,x
CCCc1cc(C(=O)NCc2cccnc2)no1,n,n,x,x,n
COc1ccc(CC(=O)NC2CCS(=O)(=O)C2)cc1 (stereo not given),n,x,n,n,x
CCOCC(=O)Nc1ccc(-c2cn3cccnc3n2)cc1,n,n,n,u,n
SMILES,AMA1 RON2 block,Shiga toxin inh,Lassa entry inh,Marburg entry inh,Cycloheximide cs
COc1ccc(C2CC(c3ccc4ccccc4c3OC(C)=O)=NN2C(C)=O)cc1 (stereo not given),n,60,u,u,25
COc1ccc(NC(=O)NCc2ccco2)cc1OC,n,n,x,x,n
CCOC(=O)C1(CCOC)CCN(Cc2ccncc2)CC1,n,n,u,n,n
Cc1cccc(/C(N)=N/OC(=O)CCC2CCCCC2)c1,n,n,n,n,n
O=C(NCC1CCCO1)c1cc(-c2ccccc2F)no1 (stereo not given),n,91,x,x,29
CCC(=O)c1ccc(N2CCN(S(=O)(=O)c3ccccc3)CC2)c(F)c1,n,n,n,n,44.0
Cc1nn(C)c(C(=O)NC(=S)Nc2ccccc2Br)c1Cl,n,n,x,x,22
O=C(/C=C/c1ccc(F)cc1)NCc1ccco1,n,93.8,u,n,45.9
CN(C)C=Nc1ccccc1C1C=NNC1=O (stereo not given),x,52.0,x,x,22.9
Cc1cc(NC(=O)c2c(F)c(F)c(F)c(F)c2F)no1,n,n,n,u,n
CC(=O)Nc1cccc(NC(=O)c2ccc3c(c2)CCN3S(=O)(=O)c2ccccc2)c1,n,n,n,u,n
CCOC(=O)c1ccccc1NC(=O)CN(c1cc(C(F)(F)F)ccc1Cl)S(C)(=O)=O,x,x,n,u,x
Cc1ccc(S(=O)(=O)NCc2ccccc2)cc1C(=O)NC1CCC(C)CC1 (stereo not given),n,55,x,x,12
O=C(NCCC1=CCCCC1)c1cnc2n(c1=O)CCS2,n,41,n,n,41
O=C(Nc1ccc(N2CCCC2)cc1)c1ccccc1F,u,43,n,u,43
Cc1nc(NC(=O)c2cncc(Br)c2)ccc1Br,n,x,n,n,n
COc1ccc(C(CC(=O)Nc2ccc(C)cn2)N2Cc3ccccc3C2=O)cc1OC (stereo not given),x,x,n,x,x
O=C(O)C1C2C=CC(C2)C1C(=O)NCCC1=CCCCC1 (stereo not given),n,n,n,n,n
O=C(NCc1ccccn1)Nc1cccc(Cl)c1Cl,n,n,x,x,59
Clc1ccc(OCc2nnc(SCc3nnc(-c4ccccc4)o3)o2)c(Cl)c1,n,56.0,u,n,39.2
COc1ccc(C(=O)NNC(=O)CCn2nnc(-c3ccc(Cl)cc3)n2)cc1OC,n,n,n,n,n
O=C(CN1CCC(C(=O)c2ccc(Cl)cc2)CC1)Nc1ccc2c(c1)OCCO2,n,n,u,u,17
COc1ccc(/C=N/NC(=O)Cn2nnc3ccccc32)cc1OC,n,32,n,n,22
CC(=O)Nc1ccc(S(=O)(=O)N2CCN(C(C)CCc3ccccc3)CC2)cc1 (stereo not given),n,n,16µM,13µM,n
CN(CCC1CCOCC1)C(=O)CC1C(=O)NCCN1Cc1c(F)cccc1Cl (stereo not given),n,n,n,n,n
SMILES,AMA1 RON2 block,Shiga toxin inh,Lassa entry inh,Marburg entry inh,Cycloheximide cs
COc1ccccc1OCCOCCOc1ccc(C)cc1Br,n,n,n,n,n
O=C1NC(=O)C(=Cc2ccc(N3CCOCC3)o2)C(=O)N1,n,n,n,n,n
CNC(=O)c1cc2c(ccc3ccccc32)o1,n,81,x,x,33
COc1ccc(/C=N/Nc2nonc2N)cc1,n,n,n,n,23
CC1CCN(S(=O)(=O)c2cccc(-c3cn4cc(Cl)ccc4n3)c2)CC1,n,53,n,n,n
CCN(Cc1ccccc1)C(=O)c1cccs1,n,x,x,x,x
Cc1ccc(S(=O)(=O)N(CC(=O)Nc2ccc(C)cc2C)C(=O)N2CCN(C)CC2)cc1,n,x,n,n,x
C=CCN1c2ccccc2[C@]23CCC(=O)N(Cc4ccco4)C2=NC(C(=O)OC)=C(C(=O)OC)[C@H]13,x,x,x,n,x
Cc1ccc(CNC(=O)CSCc2ccccc2)cc1,n,71,n,n,29
COc1ccc(-c2nnc(SCC(=O)Nc3ccc(F)cc3)s2)cc1,x,x,n,x,x
O=C(COc1ccccc1)Nc1nnc(-c2ccc(Cl)s2)o1,n,n,x,x,n
O=c1cc(O)nc(-c2ccccc2)s1,n,n,n,n,n
